# Source: PubChem BioAssay (several laboratories)
# tim23-1 inh: growth inhibitors of tim23-1 mutant yeast | S. cerevisiae tim23-1 growth, BacTiter-Glo luminescence, 24 h | inhibition, % at 20 µM | 330,000 compounds, 1.3% hits;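 active = growth inhibition of the mutant yeast at or above 50%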;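 note: temperature-sensitive mutant grown at 25 °C; plate controls were DMSO-treated mutant yeast for no effect and medium wells lacking yeast for full effect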
# CR mimetic SO: lowers age-related superoxide in aged yeast cells. S. cerevisiae aged cells, superoxide DHE fluorescence; active compounds read low. superoxide response (% of plate mean), % at 10 µM. 330,000 compounds, 0.18% hits. AID 2690;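 active = superoxide response under a set limit, about three screen SD below normal, cut at about 65% in these data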;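 note: yeast aged for seven days with compound at 30 °C before DHE staining; 100% = average MFI of all compound-treated wells on the plate with controls excluded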
# TIM10 inh: TIM10 yeast growth inhibition; S. cerevisiae TIM10 strain growth, BacTiter-Glo luminescence, 24 h; 330,000 compounds, 1.4% hits; AID 463195; inhibition, % at 10 µM;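 active = inhibition of 40% or more at the single tested concentration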;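 note: wild-type TIM10 isogenic control strain grown at permissive 25 °C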
# NLRP3 yeast inh: NALP3 inhibition in yeast; Yeast reconstituted NLRP3/ASC/caspase-1, beta-gal luminescence, 24 h; inhibition, % at 10 µM; 330,000 compounds, 0.39% hits;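 active = inhibition of 50% or more; inactive = inhibition below 50%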;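 note: plate controls were induced DMSO wells for no effect and uninduced yeast grown without galactose for full effect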
# tim10-1 inh: growth inhibitors of tim10-1 mutant yeast; S. cerevisiae tim10-1 ts strain growth, BacTiter-Glo, 24 h; inhibition, % at 20 µM; 330,000 compounds, 2.2% hits;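 active = inhibition of at least 40%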;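 note: mutant grown at 25 °C; 0% = DMSO wells with yeast and 100% = wells holding no yeast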
# tim10-1 conf: tim10-1 yeast growth inhibition, confirmed; inhibition, % at 20 µM; S. cerevisiae tim10-1 ts strain growth, BacTiter-Glo, 24 h; AID 463213; 7,400 compounds, 56% hits; shares compounds with tim10-1 inh;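 active = inhibition of yeast growth at or above a set limit in either of two repeat tests at 20 µM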;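 note: tim10-1 mutant grown at permissive 25 °C to find synthetic lethal compounds; 0% = DMSO yeast wells and 100% = medium wells without yeast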
# TIM10 conf: TIM10 yeast growth inhibition, confirmed. shares compounds with TIM10 inh. S. cerevisiae tim10 strain growth, BacTiter-Glo luminescence, 24 h. inhibition, % at 10 µM. 4,600 compounds, 63% hits;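 active = inhibition of yeast growth at or above a set limit in either of two replicates at 10 µM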;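 note: this counterscreen used the strain with wild-type TIM10; 0% = yeast with DMSO and 100% = medium wells lacking yeast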
# Starred values were filed as active, the others as inactive; nt = not tested or not shown. The list is not random: actives were taken first. Their share in the collection is about 3.8%.
SMILES,tim23-1 inh,CR mimetic SO,TIM10 inh,NLRP3 yeast inh,tim10-1 inh,tim10-1 conf,TIM10 conf
CCOC(=O)c1nn2c(C(F)(F)F)cc(-c3ccc(OC)cc3)nc2c1Br,11,110,0,15,1,nt,nt
O=C(NCCc1ccccc1)c1c(O)c2ccccc2[nH]c1=O,31,100,3,23,-43,nt,nt
CC/C(=C\C(=O)c1ccncc1)Nc1ccc(Br)cc1,-43,92,0,17,-41,nt,nt
CCO/C=N/Nc1nc(C(F)(F)F)nc2c1cnn2Cc1ccccc1,40,88,56*,23,59*,56*,58*
c1csc(-c2nc3c4ccccc4c4ccccc4c3[nH]2)c1,32,121,58*,17,41*,21,29
CN1C(=O)C(CC(=O)NC2CCCCC2)SC1=Nc1ccccc1 (configuration not stated),3,114,-3,19,15,nt,nt
C/C(=N\NC(=S)NCc1ccccc1)c1ccccc1,31,75,44*,-10,47*,44*,40*
COc1ccc(N2CCN(C(=O)c3ccc(Cl)c(S(=O)(=O)N4CCCC4)c3)CC2)cc1,13,112,-3,6,6,nt,nt
CC1CCCCN1S(=O)(=O)c1ccc2c(c1)CCN2C(=O)C1CCC1 (configuration not stated),-19,119,44*,32,42*,40*,20
Cc1ccc(C(=O)Nc2ccc(NC(=O)c3cccs3)cc2)cc1[N+](=O)[O-],-18,100,-11,4,8,nt,nt
Nc1c(C(=O)NCCc2ccc(Cl)cc2)sc2ccc(S(=O)(=O)N3CCCCC3)cc12,41,99,44*,17,43*,35*,28
Cc1cccc(NC(=S)N/N=C/c2ccc3c(c2)OCO3)c1,45,107,47*,-24,42*,29,25
O=C(CO/N=C/c1cccc([N+](=O)[O-])c1)NC1CCCCC1,11,100,-2,20,5,nt,nt
CC(C)/C=C1\CC/C(=C\c2cccnc2)C1=O,41,107,30,2,23,nt,nt
C[C@H]1CCC[C@]2(C)C[C@H]3OC(=O)C(CN4CCCCCC4)[C@H]3C=C12 (some centres not stated),44,96,42*,25,44*,41*,49*
COP(=O)(OC)c1nc(-c2ccc(C)cc2)oc1N1CCCCC1,41,103,2,13,23,nt,nt
O=C(CCS(=O)(=O)c1ccccc1)N(CCCN1CCOCC1)c1nc2ccccc2s1,42,107,53*,49,48*,31,64*
COc1ccc(C(=O)C(CN2CCOCC2)c2ccccc2)cc1 (configuration not stated),23,104,48*,36,55*,54*,66*
Cc1ccc(-c2nc3c(=O)n(C)c4ccccc4c3o2)cc1,45,99,58*,13,52*,31*,64*
CC(=O)NS(=O)(=O)c1ccc(NC(=O)NC2CCCCC2)cc1,9,107,-4,-7,1,nt,nt
COc1ccccc1N1CCN(Cc2ccc(O)c3ncccc23)CC1,31,89,50*,46,42*,23,35*
Cc1ccc(N=Cc2c(O)n(C)c(=O)n(C)c2=O)nc1,25,74,43*,8,40*,17,33*
O/N=C/c1cc(Cl)ccc1OCc1cccc2ccccc12,48,86,44*,18,63*,24,50*
O=C(Nc1ccccn1)C(=O)N1CCCCC1,17,113,6,4,7,nt,nt
Brc1csc(C=Nc2ccc3c(c2)OCCOCCOCCOCCO3)c1,6,107,7,3,16,nt,nt
CCCCOC(=O)CSc1nnc(-c2ccc(Cl)cc2Cl)o1,7,105,-30,2,3,nt,nt
FC(F)(F)c1cccc(NC(=S)NNC(=S)Nc2cccc(C(F)(F)F)c2)c1,40,103,54*,13,47*,29,54*
Cc1ccc(C(=O)Nc2nccs2)s1,14,98,18,17,12,nt,nt
